PubChem BioAssay (NCI)
Compounds without any hit were thinned out: in the full panel of roughly 83,000, 20% have a hit.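 Negative percent growth values reflect cell death: -40 means 40% of the cells present at the start died, and -100 means all died.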 Calls of active or inactive are those of the source. How the source made its calls: active means growth percent below 10; inactive means the rest.

Key:
Test in all cases: NCI-60 one-dose screen, 48 h (100 = growth as untreated, 0 = no growth, -100 = all killed)
Settings in all cases: 10 µM unless noted
[1] = tested on: RPMI-8226 leukemia
[2] = tested on: OVCAR-8 ovarian
[3] = tested on: OVCAR-5 ovarian
[4] = tested on: OVCAR-4 ovarian
[5] = tested on: IGROV1 ovarian
[6] = tested on: OVCAR-3 ovarian
[7] = tested on: HS 578T breast
[8] = tested on: NCI/ADR-RES ovarian
[9] = tested on: T-47D breast

Measured: growth

COc1cc(/C(C#N)=C/c2nc3c(N4CCOCC4)nc(Cl)nc3n2C)cc(OC)c1OC
active: [1] 7.11% | [5] 8.43% | [6] 0.593% | [7] 0.385% | [8] 8.53%
inactive: [2] 21.8% | [3] 34.6% | [4] 21.9% | [9] 33.9%

O=c1c(-c2nc3ccccc3[nH]2)cc2ccccc2n1Cc1cn(Cc2ccc(N3CCOCC3)cc2)nn1
active: [4] 6.82%
inactive: [1] 80.4% | [2] 37.4% | [3] 77.3% | [5] 40% | [6] 83.5% | [7] 74.7% | [8] 68.8% | [9] 71.4%

COC(=O)/C(CCC=C(C)C)=C1\[C@@H](OC(C)=O)C[C@@]2(C)[C@H]1C[C@@H](O)[C@H]1[C@@]3(C)CC[C@H](NC(=O)c4cnccn4)[C@@H](C)[C@@H]3CC[C@@]12C
inactive: [1] 75.8% | [2] 92.5% | [3] 109% | [4] 98.4% | [5] 107% | [6] 108% | [7] 96.4% | [8] 99.4% | [9] 87.4%
